Source: PubChem BioAssay (National Center for Advancing Translational Sciences (NCATS))
Sampled rows, rich in hits. Any-hit rate of the full collection: about 7.5%.
HCMV antiviral: inhibitors of human cytomegalovirus; HFF cells, HCMV-luciferase reporter, 72 h; active compounds read low; activity change, negative = inhibition, % at 57.5 µM; 410,000 compounds, 4.5% hits; in the data active = activity change below about -60%; inconclusive = no clear call, values can overlap the other calls; inactive = above about -39%
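Luciferase read-out from HCMV-luciferase-infected HFFs (MOI 1 PFU/cell) 72 h post infection at 37C; compounds added after 16 h cell attachment; activity normalized between buffer-only basal and Salinomycin (10uM) inhibitor controls.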
HCV inhibitor: inhibitors of hepatitis C virus infection; AID 651820; Huh7.5.1 HCVcc-Cre infection, luciferase reporter, 44 h; 340,000 compounds, 3.4% hits; Potency, µM (series often up to 41.8 µM), inactives show top-dose activity change, negative = inhibition, actives largely listed as inhibitors; note: potency is the fitted concentration of half-maximal effect
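HCVcc-Cre virus at an moi near 0.5 was added right after compound to cells cultured 4 h from seeding (1,000 cells/well). Luciferase activity was determined 44 h later, 15 min after substrate addition at RT.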
VACV Venus inh: vaccinia inhibition (Venus reporter); AID 720580; Vaccinia virus Venus reporter expression, fluorescence; Potency, µM (series often up to 36.5 µM), for inactives: top-dose activity change, negative = inhibition, actives largely listed as inhibitors; 330,000 compounds, 0.46% hits; calls by dose curve; tested in A549 cells; note: potency is the fitted concentration of half-maximal effect; nearly all actives have a fitted effect of over 30% in size
FMDV antiviral: foot and mouth disease virus antiviral activity; FMDV antiviral cell-based qHTS; Potency, µM (top dose mostly 57.9 µM), for inactives: at the top dose activity change, negative = inhibition, most hits filed as inhibitors; 410,000 compounds, 1.2% hits; AID 1159524; calls by dose curve; tested in HEK293T cells; note: read-out not given here; potency is the fitted concentration of half-maximal effect; nearly all actives have a fitted effect of over 45% in size
Giardia FBPA inh: Giardia lamblia aldolase inhibition; A8B2U2; purified Giardia FBPA; Potency, µM (titrated, usually from 59.6 µM), for inactives: top-dose activity, negative = inhibition, most hits filed as inhibitors; 290,000 compounds, 0.71% hits; AID 2451; note: potency is the fitted concentration of half-maximal effect; nearly all actives have a fitted effect of over 55% in size
Target sequence (A8B2U2 whole entry, looked up): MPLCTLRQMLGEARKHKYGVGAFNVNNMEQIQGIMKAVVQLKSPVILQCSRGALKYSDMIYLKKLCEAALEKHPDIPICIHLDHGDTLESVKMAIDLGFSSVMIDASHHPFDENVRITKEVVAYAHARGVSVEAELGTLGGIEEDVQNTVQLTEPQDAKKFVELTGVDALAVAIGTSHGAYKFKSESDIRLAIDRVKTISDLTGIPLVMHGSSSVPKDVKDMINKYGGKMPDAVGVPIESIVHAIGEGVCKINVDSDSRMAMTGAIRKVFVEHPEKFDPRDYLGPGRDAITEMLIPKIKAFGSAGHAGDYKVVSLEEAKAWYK
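40 nM FBPA preincubated 10 min at RT with compound (up to 57.5 uM final), then substrate plus GAPDH/TPI/NAD/arsenate coupling and diaphorase/resazurin added. Fluorescence read after 20 min at RT, 525/598 nm.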
Vaccinia mCherry: vaccinia inhibition (mCherry reporter); Potency, µM (series often up to 36.5 µM), for inactives: at the top dose activity change, negative = inhibition, usual class: inhibitors; 310,000 compounds, 0.63% hits; AID 720579; Vaccinia virus mCherry reporter infection, fluorescence; calls by dose curve; tested in A549 cells; note: potency is the fitted concentration of half-maximal effect; nearly all actives have a fitted effect of over 35% in size
Active calls of the source: *; ! = repeats disagree; [ ] = dose if it differs, or a comment. Unless noted, calls come from the whole dose curve; as a rule, active = well fitted curve in the direction sought with a large enough effect; inconclusive = small, poorly fitted or top-dose-only effect, or another doubt; inactive = no such curve, though single readings can be large; an effect the other way counts as inactive or inconclusive. % is set by controls: 0 for no effect and ±100 for the full control effect.

Screening CCOC(=O)N1CCN(C(=O)c2ccc3c(c2)N(C)C(=O)/C(=C\c2ccc(OCC)c(OC)c2)S3)CC1 returned HCMV antiviral inconclusive, HCV inhibitor 10µM*, VACV Venus inh inconclusive, FMDV antiviral 35µM*, Giardia FBPA inh -13% and Vaccinia mCherry inconclusive.
C#CCN(C[C@H]1[C@H](OC(=O)Nc2cccs2)[C@H](OC(=O)Nc2cccs2)CN(C(=O)OC(C)C)N1C(=O)OC(C)C)S(=O)(=O)c1ccc(C)cc1 was read as HCMV antiviral -79*.
Screening CCOC(=O)[C@]12Cc3ccccc3[C@H]1N(C(C)C)C(=O)c1cc(OC)ccc12 returned HCMV antiviral -97*, VACV Venus inh inconclusive, FMDV antiviral 28µM* and Vaccinia mCherry inconclusive.
Screening CCN1CCC(CNCc2cn(-c3ccc(OC)cc3)nc2-c2ccccc2Cl)C1 (centres undefined) returned HCMV antiviral -71*, HCV inhibitor 11µM*, VACV Venus inh -20%, FMDV antiviral 35%, Giardia FBPA inh 1% and Vaccinia mCherry inconclusive.
OCCN(CCO)c1ccc(/C=C/c2ccnc3ccccc23)cc1 was read as VACV Venus inh -13% and Vaccinia mCherry -9%.
`COc1cccc(/C=N/N2CCN(c3ccc(Cl)cc3)CC2)c1OC` gave HCMV antiviral -69*, HCV inhibitor inconclusive, FMDV antiviral inconclusive and Giardia FBPA inh 0%.
COc1cc(/C=C/CNC[C@H]2O[C@@H](n3cnc4c(=O)[nH]c(N)nc43)[C@H](O)[C@@H]2O)ccc1O was read as HCMV antiviral -5, VACV Venus inh 9%, FMDV antiviral -25% and Vaccinia mCherry 14%.
CCN1CCN(c2cc(C)c3cc(NC(=O)c4cncc(Br)c4)ccc3n2)CC1 was read as HCMV antiviral inconclusive, HCV inhibitor 5.6µM*, VACV Venus inh -28%, FMDV antiviral -25%, Giardia FBPA inh -5% and Vaccinia mCherry -25%.
COC(=O)c1cc(COC(=O)c2ccc(OC)c(S(=O)(=O)N3CCCC3)c2)oc1C was read as HCMV antiviral -20, HCV inhibitor 16µM*, VACV Venus inh -5%, FMDV antiviral -7% and Giardia FBPA inh 1%.
Screening COc1ccc(CCN(C)Cc2nc(-c3cnccn3)no2)cc1OC returned HCMV antiviral 9, HCV inhibitor 8%, VACV Venus inh 0%[7.34 µM], FMDV antiviral 5.6µM*, Giardia FBPA inh 4% and Vaccinia mCherry inactive[7.34 µM].
`c1ccc(-c2ccc(SCc3cccnc3)nn2)nc1` gave HCMV antiviral 69, HCV inhibitor -5%, VACV Venus inh inconclusive, FMDV antiviral 28%, Giardia FBPA inh inconclusive and Vaccinia mCherry 11µM*.
For CN1CCCC(CNC(=O)c2cnn(-c3ncc4c(n3)-c3ccccc3CC4)c2C2CC2)C1 (centres undefined) the results were VACV Venus inh -1%, FMDV antiviral -10% and Vaccinia mCherry -19%.
S=C(NC1CCCC1)N1CCN(C/C=C/c2ccccc2)CC1 was read as HCMV antiviral -64*, HCV inhibitor 10µM*, VACV Venus inh -19%, FMDV antiviral inconclusive, Giardia FBPA inh -1% and Vaccinia mCherry -20%.
For CC1=C(c2ccccc2)C(O)(c2ccccc2)C(C)C1=O (centres undefined) the results were HCMV antiviral 1, HCV inhibitor inconclusive, VACV Venus inh -28%, FMDV antiviral inconclusive and Vaccinia mCherry inconclusive.
Screening Cc1ccc2nc(CN3CCN(C(=O)Nc4cccc(C)c4C)CC3)oc2c1 returned HCMV antiviral -7, VACV Venus inh -3%, FMDV antiviral -23% and Vaccinia mCherry -13%.
Screening Cc1nn(-c2ccccn2)c2c1C(c1ccccn1)C1=C(CCCC1=O)N2 (centres undefined) returned Giardia FBPA inh 0%.
